# In PMC4336329 (PLoS ONE, 2015):
# The campaign covered roughly 310,000 compounds. About 14,000 (4.5%) showed an effect of 50% or more. Effects have a minus sign here. Shown is part of a subset that was picked to be rich in strong results.
# Target: human ether-à-go-go-related gene (hERG) potassium channel (human, UniProt Q12809)
# Experiment: primary screen, population patch clamp on CHO cells stably expressing hERG; higher = less effect of the substance
# 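Note: peak tail current of the secondary pulse compared with the same well before compound.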
# Chain of human ether-à-go-go-related gene (hERG) potassium channel (Q12809 whole entry, looked up): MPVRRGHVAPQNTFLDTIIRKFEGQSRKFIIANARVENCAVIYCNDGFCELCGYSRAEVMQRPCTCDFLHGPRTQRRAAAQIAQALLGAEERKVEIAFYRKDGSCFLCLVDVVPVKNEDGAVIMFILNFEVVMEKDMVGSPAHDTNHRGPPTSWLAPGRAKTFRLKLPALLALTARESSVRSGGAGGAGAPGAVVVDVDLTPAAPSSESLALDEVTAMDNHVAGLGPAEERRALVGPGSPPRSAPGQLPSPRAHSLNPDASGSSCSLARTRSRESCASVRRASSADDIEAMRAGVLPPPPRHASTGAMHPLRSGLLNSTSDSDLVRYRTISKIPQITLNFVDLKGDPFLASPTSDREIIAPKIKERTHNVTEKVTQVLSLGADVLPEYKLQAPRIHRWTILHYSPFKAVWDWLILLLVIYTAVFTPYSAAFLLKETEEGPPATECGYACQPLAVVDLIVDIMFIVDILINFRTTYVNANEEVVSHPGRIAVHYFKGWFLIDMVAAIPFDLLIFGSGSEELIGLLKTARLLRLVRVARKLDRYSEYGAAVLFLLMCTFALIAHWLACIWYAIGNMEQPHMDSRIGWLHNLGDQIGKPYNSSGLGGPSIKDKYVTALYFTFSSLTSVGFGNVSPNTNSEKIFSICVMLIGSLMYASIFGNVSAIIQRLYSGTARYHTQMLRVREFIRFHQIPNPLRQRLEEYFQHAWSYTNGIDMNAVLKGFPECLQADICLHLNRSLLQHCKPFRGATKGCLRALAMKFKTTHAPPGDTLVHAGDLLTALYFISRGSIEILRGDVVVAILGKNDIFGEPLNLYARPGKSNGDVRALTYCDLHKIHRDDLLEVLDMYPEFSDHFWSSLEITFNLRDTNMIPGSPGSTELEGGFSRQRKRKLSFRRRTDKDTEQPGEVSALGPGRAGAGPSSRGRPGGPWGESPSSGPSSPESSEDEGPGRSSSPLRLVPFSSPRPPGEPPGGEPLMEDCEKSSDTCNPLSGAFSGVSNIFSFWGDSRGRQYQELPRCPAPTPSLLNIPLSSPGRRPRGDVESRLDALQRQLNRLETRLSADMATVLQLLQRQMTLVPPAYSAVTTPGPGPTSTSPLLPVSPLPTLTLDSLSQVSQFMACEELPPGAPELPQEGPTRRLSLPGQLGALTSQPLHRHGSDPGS
row,SMILES,"hERG current change (%, negative = inhibition) at 10uM [%]"
1,Cc1ccc(-c2csc(NC(=O)CN3CCC(C(N)=O)CC3)n2)cc1,8.38
2,COc1ccc(N(C)S(=O)(=O)c2cccc(C(=O)NCC(c3cccs3)N(C)C)c2)cc1 (stereo not shown),-52.3
3,Cl.OCCN1CCN(CC/C=C2/c3ccccc3Sc3ccc(C(F)(F)F)cc32)CC1,-47.1
4,CCOC(=O)NNc1ccccc1,6.88
5,CC(NS(=O)(=O)OCC(Cl)(Cl)Cl)c1ccccc1 (stereo not shown),9.74
6,O=C(Cc1ccccc1)N1CCCC(c2nc(-c3ccc(S(=O)(=O)N4CCCC4)cc3)no2)C1 (stereo not shown),-9.11
7,Cc1ccccc1/C=C1\SC(=S)N(/N=C/c2cc([N+](=O)[O-])ccc2O)C1=O,8.13
8,CC(=O)c1ccc(N2CCN(C(=O)/C=C/c3cccs3)CC2)cc1,-25
9,CN1CCC(O)(c2ccc(Cl)cc2)C(C(=O)c2ccc(Cl)cc2)C1 (stereo not shown),-67.7
10,CCc1ccc(N2CCN(CCNC(=O)Nc3ccc(OC)cc3)CC2)cc1,-29.9
11,COc1ccccc1N(CC(O)Cn1ccnc1C)S(=O)(=O)c1ccc(C)cc1.Cl (stereo not shown),-39.3
12,O=C(CN1CCCC1)N/N=C/c1ccc(-c2cccc(Cl)c2)o1,-62.2
13,CCOc1cc(CN2CCCC(N3CCc4ccccc4C3)C2)ccc1O (stereo not shown),-21.4
14,Cc1ncc([N+](=O)[O-])n1CCOC(=O)NC(Nc1ccc(F)cc1)C(Cl)(Cl)Cl (stereo not shown),-54.6
15,Cc1ccc(S(=O)(=O)Nc2cc3c(cc2N2CCOCC2)n(C)c(=O)c(=O)n3C)cc1,-9.6
16,CCc1ccc(CN2CCC(n3nccc3NC(=O)c3cccc(F)c3)CC2)cc1,-75.3
17,COc1ccc(CNCCC(c2ccccc2)c2ccc(OC(C)C)cc2)cc1OC (stereo not shown),-69.7
18,O=C(C1CC(=O)N(c2ccccc2)C1)N1CCC(c2nc3ccccc3[nH]2)CC1 (stereo not shown),9.08
19,O=C(c1cc(=O)[nH]c2ccc(Br)cc12)N1CCC2(CC1)OCCO2,12.6
20,CN(C)C(=O)c1cc(C(=O)c2ccc(F)cc2F)c[nH]1,14.6
21,Clc1ccc(CSc2cc3c(nn2)-c2ccccc2CC3)cc1,23
22,Cc1[nH]n(-c2ccc([N+](=O)[O-])cc2)c(=O)c1C=NCCN1CCN(C(=O)C(C)C)CC1,-64.2

row,SMILES,"hERG current change (%, negative = inhibition) at 10uM [%]"
1,COc1ccccc1NC(=O)c1cc(S(=O)(=O)N2CCC3(CC2)OCCO3)ccc1F,-4.73
2,COc1ccc(NC2=C(NC(C)=O)C(=O)c3ccccc3C2=O)cc1,13.5
3,O=C(O)CCCC(=O)N1N=C(c2ccco2)CC1c1ccco1 (stereo not shown),9.6
4,O=C(c1c[nH]c2ccc(S(=O)(=O)N3CCOCC3)cc2c1=O)N1CCC2(CC1)OCCO2,23.7
5,CCN(CC)CCNS(=O)(=O)c1ccc(Cl)cc1.Cl,-12.9
6,COc1cc2ncnc(NCc3ccc(Cl)cc3)c2cc1OC,-31.2
7,COc1ccc(CCNC(=O)/C=C/c2ccco2)cc1OC,0.593
8,Cc1ccc(C(=O)CCC(=O)OCC(=O)Nc2ccc3[nH]c(=O)[nH]c3c2)cc1,14
9,Cc1ccc2nc(C3CCN(CC(=O)Nc4ccc5c(c4)OCCO5)CC3)[nH]c2c1,-50.6
10,CCOC(=O)c1sc(NC(=O)CSc2ncn(-c3ccccc3)n2)nc1C,7.23
11,O=C(NC(CO)Cc1ccccc1)c1ccccc1 (stereo not shown),-10.5
12,COc1cc(O)c(C(CCN2CCOCC2)c2cc(OC)c(OC)c(OC)c2)c(OC)c1 (stereo not shown),8.02
13,COc1ccccc1N1CCN(C(=O)c2sc3ncnc(N4CCN(c5ccccn5)CC4)c3c2C)CC1,-18.8
14,Cc1ccc(Cn2nnnc2CN2CCC(n3nnc4ccccc43)CC2)cc1.Cl,-53.9
15,O=C(Nc1ccccc1)C1=C[C@@H](c2coc3ccccc3c2=O)C[C@@H](OCCCCO)O1,-41.1
16,COc1ccc(/C(N)=N/OC(=O)CCCc2ccccc2)cc1,-11.3
17,O=C(CSc1ccc(Cl)cc1)NCc1ccncc1,-14.2
18,CCC(=NCCc1c[nH]c2ccccc12)c1c(O)n(C)c(=O)n(C)c1=O,-10.8
19,CCOc1cc(/C=C2\SC(=S)N(NS(=O)(=O)c3ccccc3)C2=O)ccc1O,8.33
20,O=C1CCCC2=C1C(Cc1ccccc1)C1=C(CCCC1=O)O2,-3.32
21,COc1cccc(Nc2ncccc2C(=O)O)c1,9.1
